The list is not random: actives were taken first. Their share in the collection is about 2.6%.
GALK inhibitor: qHTS Assay for Inhibitors of Human Galactokinase (GALK): NCGC Sytravon Library Screen; P51570; recombinant GALK, Kinase-Glo ATP luminescence, 1 h; Potency, µM (doses to about 57.5 µM), for the others: at the top dose activity, negative = inhibition, usual class: inhibitors; 44,000 tested, under 10 active;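 also: plate controls were full GALK reaction for no effect and reaction lacking GALK for full effect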
Target sequence (P51570 whole entry, looked up): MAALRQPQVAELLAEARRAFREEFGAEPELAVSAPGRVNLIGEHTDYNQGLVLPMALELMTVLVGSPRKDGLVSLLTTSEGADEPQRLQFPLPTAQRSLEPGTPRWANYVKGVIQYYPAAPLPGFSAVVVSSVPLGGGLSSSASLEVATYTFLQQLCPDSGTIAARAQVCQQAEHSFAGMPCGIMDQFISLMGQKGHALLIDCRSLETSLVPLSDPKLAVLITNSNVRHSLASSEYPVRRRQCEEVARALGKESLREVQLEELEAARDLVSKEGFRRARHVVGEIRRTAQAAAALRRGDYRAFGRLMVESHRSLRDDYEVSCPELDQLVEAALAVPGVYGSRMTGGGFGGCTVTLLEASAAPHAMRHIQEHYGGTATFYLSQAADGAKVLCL
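5 nM GALK; 35 uM ATP; 100 uM D-galactose; 20 mM HEPES pH 8.0, 5 mM MgCl2, 60 mM NaCl, 1 mM DTT, 0.01% BSA; 1 h RT; Kinase-Glo Plus luminescence.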
TSG101-PTAP inh: qHTS Validation Assay for Inhibitors of HIV-1 Budding by Blocking the Interaction of PTAP/TSG101: Sytravon Library Screen; Tumor susceptibility gene 101 protein (Homo sapiens), Q99816; Fluorescence polarization, FITC-PTAP peptide/Tsg101, 20 min; Potency, µM (series often up to 115 µM), most hits filed as inhibitors; 44,000 tested, under 10 active; AID 1347069, 2019; also: potency is read from the fitted curve at half-maximal effect; 0% is about no effect
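Steps: Tsg101 binding domain (10 uM final) in HEPES pH 7.5/NaCl/Tween 20/EDTA/TCEP; add compound; add FITC-PTAP peptide (50 nM final); incubate 20 min r.t.; read polarization.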
FH mod: Identification of activators of human fumarate hydratase by quantitative high-throughput screening; AID 1347055, 2019; FH coupled MDH/diaphorase resazurin fluorescence, 15 min; Fumarate hydratase, mitochondrial (Homo sapiens), P07954; 54,000 compounds, 0.22% hits; Potency, µM (top dose mostly 79.9 µM), without a hit: at the top dose activity change, negative = inhibition, most hits filed as inhibitors; also: potency is read from the fitted curve at half-maximal effect; % is scaled to controls: 0 for no effect and ±100 for the full control effect; the screen sought activators but most active calls are inhibition curves; nearly all actives have a fitted effect of over 45% in size
GALC G270D act: A Novel Cell-Based Assay to Identify Small Molecules for B -Galactocerebrosidase | 145M-Twi-hGALC-G270D cells (Twitcher mouse brain line with human GALC G270D), HMU-beta-Gal fluorescence, 48 h | P54803 | Potency, µM (series often up to 57.5 µM), hits mostly activators | 45,000 compounds, 0.1% hits; also: potency is read from the fitted curve at half-maximal effect; 0% is about no effect; nearly all actives have a fitted effect of over 65% in size
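Fluorescence readout: HMU-β-gal cleavage by mutant GALC (0.1 mM final, citrate/phosphate pH 5.2 with 1 mg/mL taurocholate), stopped with carbonate/bicarbonate plus Triton X-100. Cells: murine Twitcher 145M-Twi expressing human G270D GALC; qHTS for activators.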
DRV1 agonist: qHTS for Agonists of Human Resolvin D1 Receptor DRV1; Probable G-protein coupled receptor 32 (Homo sapiens), O75388; CHO-K1 GPR32 beta-arrestin PathHunter luminescence, 90 min; zero percent set by DMSO-only wells; activation, % at 76.9 µM; 48,000 compounds, 2.5% hits; AID 1346428, 2018;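 active = activation of at least 60% and not above a set upper limit, about 1 call in 100 departs from these limits; inconclusive = activation of 40% to 60%, or above that upper limit; inactive = activation under 40%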; also: 0% is about no effect
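Cells are plated overnight, treated with compounds in DMSO for 90 minutes at 37 °C, and developed with PathHunter detection reagent for 1 hour before luminescence is read; signal reflects beta-arrestin binding to GPR32 in engineered CHO-K1 cells.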
B2AR arrestin ag: qHTS assay of beta-arrestin-biased ligands of beta2-adrenergic receptor: NCGC Sytravon Library Screen; Beta-2 adrenergic receptor (Homo sapiens), P07550; HTLA Tango cells, beta-arrestin recruitment, luciferase luminescence, 18 h; Potency, µM (titrated, usually from 46.1 µM), hits mostly activators; 44,000 tested, under 10 active; AID 1347077, 2019;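 also: potency is read from the fitted curve at half-maximal effect; 0% = DMSO and full agonism = EC100 isoproterenol or metaproterenol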
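Ligand-induced beta-arrestin recruitment to recombinant beta2-AR is measured via a tTA-driven luciferase reporter in Tango cells after 18 hr compound exposure at 37 degrees C. Concentrations span up to 46 microM.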
Active calls of the source: *; i = inactive; u = inconclusive; x = not tested or not shown; ! = not confirmed by another sample; [ ] = remark or other dose. Unless noted, calls follow the shape of the dose curve; as a rule, active = well fitted curve in the direction sought with a large enough effect; inconclusive = small, poorly fitted or top-dose-only effect, or another doubt; inactive = no such curve, though single readings can be large; an effect the other way counts as inactive or inconclusive.

SMILES	GALK inhibitor	TSG101-PTAP inh	FH mod	GALC G270D act	DRV1 agonist	B2AR arrestin ag
CCOC(=O)c1c(Nc2ccc(O)cc2)nnc(-c2ccccc2)c1-c1ccccc1	-12%	i	-6%	i	66*	i
CCCCn1c(NCc2cc(Cl)ccc2O)nc2ccccc21	-3%	i	-24%	i	102*	i
CCOc1ccc(NS(=O)(=O)c2ccc3c(c2)NC(=O)CCS3)cc1	0%	i	-9%	i	75*	i
CCOC(=O)c1noc2ncn(CC(=O)Nc3ccccc3OC)c(=O)c12	-1%	i	1%	i	-4	i
COc1ccc(-c2nnc(SCC(=O)N(C)C3CCCCC3)o2)cc1OC	-2%	i	3%	i	5	i
COC(=O)c1ccccc1NC(=O)CSc1nc(-c2ccccc2)cc(C(F)(F)F)n1	2%	i	-7%	10µM*	-7	i
CCOC(=O)CSc1nc2ccc(NC(=O)COc3ccccc3C)cc2s1	-8%	i	-1%	i	75*	i
CCC(=O)O[C@H]1C(C)(C)[C@H]([C@@H](O)C(=O)OC)[C@]2(C)C(=O)[C@@]1(O)[C@H]1O[C@]13C1CC(=O)O[C@@H](c4ccoc4)[C@]1(C)CCC32 (some centres undefined)	x	x	7%[20.6 µM]	x	x	x
Cc1cc2nn(-c3ccc(F)cc3)nc2cc1NC(=O)c1ccc(OC(C)C)cc1	-2%	i	-13%	i	-13	i
O=c1onc2n1-c1cc(Br)ccc1OC2	x	x	u	x	65*	x
Cc1cc(C)n2nc(SCC(=O)Nc3cccc(C(F)(F)F)c3)nc2n1	6%	i	-26%	i	61*	i
CC(=O)N/N=C/c1ccc([N+](=O)[O-])o1	x	x	-4%[53.3 µM]	i	68*	x
COc1ccccc1-c1cc(C(=O)Nc2c(C)nn(Cc3ccc(Cl)cc3)c2C)no1	0%	i	x	x	72*	i
Cc1cc(C)cc(-n2ccnc(NCCc3ccccc3)c2=O)c1	-2%	i	5%	i	-13	i
Cc1nnc(NC(=O)c2nc(S(=O)(=O)Cc3ccccc3)ncc2Cl)s1	-2%	i	4%	i	81*	i
CNC(=O)[C@H]1O[C@@H](n2cnc3c(NCc4ccc(N)cc4)ncnc32)[C@H](O)C1O (some centres undefined)	x	x	-21%[53.3 µM]	x	x	x
CC(C)c1ccc(Nc2cc(C(=O)NCCc3ccccc3)c3ccccc3n2)cc1	0%	i	3%	i	85*	i
CC1=C(/C=C/C(C)=C\C=C\C(C)=C/C(=O)O)C(C)(C)CCC1	x	x	0%	x	x	x
COc1cc2nc(N3CCN(C(=O)C4COc5ccccc5O4)CC3)nc(N)c2cc1OC (centres undefined)	x	x	u	i	108*!	x
COc1cc2nc(N3CCN(C(=O)c4ccco4)CC3)nc(N)c2cc1OC	x	x	u	i	u	x
CC/C=C/CC1=C(CCCCC(CCC(=O)O)OC(C)=O)CCC1=O (centres undefined)	x	x	-2%[53.3 µM]	x	x	x
COc1ccc(NC(=O)c2ccco2)cc1NC(=O)COc1ccccc1Cl	1%	i	8%	i	64*	i
COc1ccc(NS(=O)(=O)c2ccc3[nH]c4c(c3c2)CCCC4)cc1Cl	-3%	i	u	i	90*	i
O=C1CC2(CCCC2)[C@H](O)C(=O)N1CCCCN1CCN(c2ncccn2)CC1	x	x	-6%	x	x	x

High-throughput results as filed in PubChem.
